PubChem BioAssay (Tox21)
Records with an inconclusive call do not appear. Active and inactive are the calls of the source. Unless noted, the call rests on the fitted dose curve; in most records, active means well fitted curve in the direction sought with a large enough effect in the repeat runs; inconclusive means weak or mixed curves; inactive means no such curve, though single readings can be large; an effect the other way counts as inactive or inconclusive.

Tests used:
[1] = biological target: Peroxisome proliferator-activated receptor delta (Homo sapiens) (UniProt Q03181); assay: qHTS assay to identify small molecule antagonists of the peroxisome proliferator-activated receptor delta (PPARd) signaling pathway (AID 743215; active means well fitted inhibition curve with a large enough effect in the signal ratio in the repeat runs, not every such curve was filed as active; the % refers to the signal ratio;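 further: cells stimulated with agonist L165041 at 300 nM final during compound exposure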; further: potency means the concentration at half of the fitted maximal effect)
Summary of the method: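 With L165041 present at 300 nM final, compounds were incubated 17 h at 37 C on PPARd UAS-bla HEK293H cells. A FRET-based beta-lactamase substrate was then applied for 2 h at room temperature and fluorescence intensity recorded.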

[2] = qHTS assay to identify small molecule agonists of the farnesoid-X-receptor (FXR) signaling pathway - cell viability counter screen (AID 743218); further: nearly all actives have a fitted effect of over 45% in size; further: potency means the concentration at half of the fitted maximal effect
Summary of the method: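 After 16 h at 37 C with test compounds, FXR-bla HEK 293T cells were given LiveBLAzer B/G substrate for 2 h at RT and then CellTiter-Glo; luminescence was taken after 30 min.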

[3] = qHTS assay to identify small molecule antagonists of the farnesoid-X-receptor (FXR) signaling pathway - cell viability counter screen (AID 743221; active means well fitted cell-killing curve with a large enough effect in the repeat runs, not every such curve was filed as active; further: nearly all actives have a fitted effect of over 50% in size; further: potency means the concentration at half of the fitted maximal effect)
Summary of the method: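 Compound effects on cell number were measured as CellTiter-Glo luminescence in HEK 293T cells expressing FXR-UAS-bla, after 16 h at 37 C with 50 uM CDCA (final).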

[4] = qHTS assay to identify small molecule agonists of the vitamin D receptor (VDR) signaling pathway - cell viability counter screen (AID 743224); further: nearly all actives have a fitted effect of over 50% in size; further: potency means the concentration at half of the fitted maximal effect
Summary of the method: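 Here cell health was gauged by luminescent ATP detection (CellTiter-Glo, 30 min RT) in VDR-bla cells that had been incubated with test compounds for 16 h at 37C and 5% CO2.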

[5] = qHTS assay to identify small molecule antagonists of the peroxisome proliferator-activated receptor delta (PPARd) signaling pathway - cell viability counter screen (AID 743213); further: nearly all actives have a fitted effect of over 50% in size; further: potency means the concentration at half of the fitted maximal effect
Summary of the method: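 CellTiter-Glo was added to PPARd-bla HEK293H wells following 17 h compound treatment in the presence of 300 nM L165041. Luminescence was recorded after 30 min at room temperature.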

[6] = biological target: Bile acid receptor (Homo sapiens) (UniProt Q96RI1); assay: qHTS assay to identify small molecule agonists of the farnesoid-X-receptor (FXR) signaling pathway (AID 743220; active means well fitted activation curve with a large enough effect in the signal ratio in the repeat runs, not every such curve was filed as active; the % refers to the signal ratio)
Summary of the method: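 Beta-lactamase reporter under UAS control in GeneBLAzer FXR HEK 293T cells (5000/well) measured with LiveBLAzer FRET substrate after 2 h at room temperature. Compound exposure lasted 16 h at 37C.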

[7] = biological target: Vitamin D3 receptor (Homo sapiens) (UniProt P11473); assay: qHTS assay to identify small molecule agonists of the vitamin D receptor (VDR) signaling pathway (AID 743222; calls by dose curve)
Summary of the method: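 VDR-bla cells were seeded, left 4 h, treated with compounds in DMSO for 16 h, incubated 2 h at RT with B/G FRET substrate, and read for fluorescence.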

[8] = biological target: Vitamin D3 receptor (Homo sapiens) (UniProt P11473); assay: qHTS assay to identify small molecule antagonists of the vitamin D receptor (VDR) signaling pathway (AID 743223; active means well fitted inhibition curve with a large enough effect in the signal ratio in the repeat runs, not every such curve was filed as active; the % refers to the signal ratio)
Summary of the method: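 Beta-lactamase activity in VDR-bla cells is measured by FRET substrate fluorescence (2 h, room temperature) after cells spend 16 h at 37C with test compound and 3 nM final 1alpha,25-dihydroxyvitamin D3.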

[9] = biological target: Bile acid receptor (Homo sapiens) (UniProt Q96RI1); assay: qHTS assay to identify small molecule antagonists of the farnesoid-X-receptor (FXR) signaling pathway (AID 743217; active means well fitted inhibition curve with a large enough effect in the signal ratio in the repeat runs, not every such curve was filed as active; the % refers to the signal ratio)
Summary of the method: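 In this cell-based antagonist screen, inhibition of CDCA-driven (50 uM final) UAS-beta-lactamase expression in HEK 293T cells was measured by FRET fluorescence following 16 h compound exposure at 37 °C.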

Measured: Potency

Sequence of Bile acid receptor (Homo sapiens) (Q96RI1 whole entry, looked up): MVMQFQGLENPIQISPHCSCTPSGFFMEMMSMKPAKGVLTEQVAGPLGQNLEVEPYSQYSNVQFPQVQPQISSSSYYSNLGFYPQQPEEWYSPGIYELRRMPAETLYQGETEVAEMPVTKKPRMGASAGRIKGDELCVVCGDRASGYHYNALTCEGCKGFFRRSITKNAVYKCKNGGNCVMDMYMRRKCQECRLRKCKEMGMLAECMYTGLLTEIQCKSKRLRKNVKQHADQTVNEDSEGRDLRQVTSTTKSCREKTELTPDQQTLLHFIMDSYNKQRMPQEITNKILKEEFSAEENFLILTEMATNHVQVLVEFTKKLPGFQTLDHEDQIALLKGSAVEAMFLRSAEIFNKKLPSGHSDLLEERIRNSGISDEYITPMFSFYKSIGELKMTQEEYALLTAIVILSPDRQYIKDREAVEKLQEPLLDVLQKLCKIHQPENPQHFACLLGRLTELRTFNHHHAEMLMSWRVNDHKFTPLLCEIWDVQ
Sequence of Vitamin D3 receptor (Homo sapiens) (P11473 whole entry, looked up): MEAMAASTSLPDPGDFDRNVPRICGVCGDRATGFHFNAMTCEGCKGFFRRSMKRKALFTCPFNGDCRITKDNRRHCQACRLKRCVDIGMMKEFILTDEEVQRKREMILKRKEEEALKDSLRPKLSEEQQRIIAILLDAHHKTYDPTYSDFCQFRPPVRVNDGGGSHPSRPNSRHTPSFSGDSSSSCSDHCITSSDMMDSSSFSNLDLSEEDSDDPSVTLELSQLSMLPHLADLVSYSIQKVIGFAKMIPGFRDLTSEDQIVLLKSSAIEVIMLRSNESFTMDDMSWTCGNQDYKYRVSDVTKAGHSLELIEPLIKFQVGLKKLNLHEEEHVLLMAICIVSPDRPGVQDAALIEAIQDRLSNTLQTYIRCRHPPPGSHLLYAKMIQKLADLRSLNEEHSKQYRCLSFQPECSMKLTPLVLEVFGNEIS
Sequence of Peroxisome proliferator-activated receptor delta (Homo sapiens) (Q03181 whole entry, looked up): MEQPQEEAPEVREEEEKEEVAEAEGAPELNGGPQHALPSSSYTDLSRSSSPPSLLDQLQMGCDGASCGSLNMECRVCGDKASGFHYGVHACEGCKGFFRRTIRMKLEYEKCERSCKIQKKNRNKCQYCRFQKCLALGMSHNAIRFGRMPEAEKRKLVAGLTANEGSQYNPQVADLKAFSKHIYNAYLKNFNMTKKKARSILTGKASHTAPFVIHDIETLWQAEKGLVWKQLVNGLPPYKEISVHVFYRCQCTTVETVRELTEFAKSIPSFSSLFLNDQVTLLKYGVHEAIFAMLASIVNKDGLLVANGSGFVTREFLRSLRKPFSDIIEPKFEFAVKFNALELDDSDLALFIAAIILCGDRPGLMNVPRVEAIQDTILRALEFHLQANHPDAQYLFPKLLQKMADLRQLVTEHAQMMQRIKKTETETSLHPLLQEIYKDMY

CCCCCCCCCCCCCCCCCCn1cc[n+](C)c1
active: [1] 19.4 µM | [2] 48.7 µM | [3] 34.5 µM | [4] 9.72 µM

CC(C)[C@H](C(=O)OC(C#N)c1cccc(Oc2ccccc2)c1)c1ccc(OC(F)F)cc1 (some centres undefined)
inactive: [5] | [6] | [3] | [7] | [4]

COc1ccc(/C(=C/C(=O)N2CCOCC2)c2ccc(Cl)cc2)cc1OC
inactive: [5] | [6] | [3] | [7] | [4]

C=CC(=O)OCCCCOC(=O)C=C
active: [2] 54.9 µM

Cc1cc(C)cc(OP(=O)(Oc2cc(C)cc(C)c2)Oc2cc(C)cc(C)c2)c1
inactive: [2] | [6] | [3] | [7] | [8]

CCOC(=O)C1(c2ccccc2)CCN(CCC(C#N)(c2ccccc2)c2ccccc2)CC1
inactive: [2] | [6] | [3] | [4]

Cc1cc(C(F)(C(F)(F)F)C(F)(F)F)ccc1NC(=O)c1cccc(I)c1C(=O)NC(C)(C)CS(C)(=O)=O
inactive: [1] | [9] | [2] | [3]

O=[N+]([O-])c1c2ccccc2cc2ccccc12
inactive: [2]

CCCCOCN(C(=O)CCl)c1c(CC)cccc1CC
active: [4] 49 µM
inactive: [9] | [2]

CCCCN(CCCC)C(=S)[S-].CCCCN(CCCC)C(=S)[S-].[Zn+2]
active: [2] 8.7 µM | [3] 13.8 µM

O=[N+]([O-])c1cc([N+](=O)[O-])c2ccccc2c1
inactive: [5] | [3] | [4]

C[C@@H]1O[C@@H](O[C@@H]2C=C3CC[C@@H]4[C@H](CC[C@]5(C)[C@@H](c6ccc(=O)oc6)CC[C@]45O)[C@@]3(C)CC2)[C@H](O)[C@H](O)[C@H]1O
active: [5] 0.0119 µM | [3] 0.0106 µM
